# Source: PubChem BioAssay (Tox21)
# Values without a mark were called inactive. Calls follow the shape of the dose curve; as a rule, active = well fitted cell-killing curve with a large enough effect in the repeat runs; inconclusive = weak or mixed curves, or effect the other way; inactive = flat fitted curve, though single readings scatter.
# Assay: qHTS assay to identify small molecule HDAC inhibitors - cell viability counter screen (AID 1259365); also: nearly all actives have a fitted effect of over 50% in size
# Conditions: HCT-116 viability, CellTiter-Glo ATP luminescence, 2 h; series mostly up to 92.4 µM; activity change, negative = cytotoxicity: at the top concentration
# How it was run: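 After overnight seeding at 1,500 cells per well, wild-type HCT-116 cultures took up compounds in DMSO for 2hr at 37 C. Viable cell content came from luminescence with CellTiter-Glo.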
# % is scaled to controls: 0 for no effect and ±100 for the full control effect.
row,Structure (SMILES),"activity change, negative = cytotoxicity"
1,CCCCCCOC(=O)C(C)C,-2.07%
2,C[C@@H]1C[C@H]2[C@@H]3CCC4=CC(=O)C=C[C@]4(C)[C@@]3(F)[C@@H](O)C[C@]2(C)[C@H]1C(=O)CO,-0.844% [at 42.5 µM]
3,CC(C)(C)C(=O)O,2.27%
4,CC(C)C(OC(=O)c1ccccc1)C(C)(C)COC(=O)c1ccccc1 (stereo not drawn),-8.04%
5,CCCCCCOC(=O)CCCCCCCC(=O)OCCCCCC,1.98%
6,NC(=O)Cn1c(=O)cc(CCN2CCN(c3nccc4sccc34)CC2)c2ccc(F)cc21,-2.64%
7,O=C(c1ccc(O)cc1)c1ccc(Cl)cc1,0.399%
8,C[C@@H]1C[C@H]2[C@@H]3CCC4=CC(=O)C=C[C@]4(C)[C@@]3(F)[C@@H](O)C[C@]2(C)[C@@]1(O)C(=O)CO,4.11%
9,CC(C)(C)CC(C)(C)c1ccc(OCCO)cc1,-4.94%
10,O=C(N[C@@H](c1ccccc1)[C@@H]1CCCCN1)c1cccc(C(F)(F)F)c1Cl,-0.248%
11,CC[C@H](NC(=O)c1cc(F)ccc1NS(=O)(=O)c1cccc2cccnc12)c1ccccc1,-0.741%
12,Cc1ccc(Nc2nccc(N(C)c3ccc4c(C)n(C)nc4c3)n2)cc1S(N)(=O)=O,13.5% [at 42.5 µM]
13,CO[C@H]1O[C@H](CO)[C@@H](O)[C@H](O)[C@H]1O,0.463%
14,C=CCOC(=O)/C=C\C(=O)OCC=C,5.66%
15,CC1(C)C2=CCCC(C)(C)[C@]23CC[C@H]1C3,-1.05%
16,CCOC(=O)N1CCC(n2c(=O)[nH]c3cc(Cl)ccc32)CC1,-3.06% [at 42.5 µM]
17,O=C(CCCN1CCN(c2ccc(F)cc2)CC1)NC1c2ccccc2CSc2ccccc21 (stereo not drawn),1.36% [at 42.5 µM]
18,C=CC(=C)CCCC(C)(C)OC(C)=O,5.6%
